# From ChEMBL document CHEMBL3988442, “University of Dundee, Small-Polar-MMV Screening Library” (2021)
# In all, about 66,000 compounds went through this assay and about 960 (1.5%) showed an effect of 50% or more. This is one part of a sample in which strong results are shown more often than they occur.
# Test system: Trypanosoma brucei
# Test: Trypanosoma brucei 72 hour study
# Format: functional, organism-based
# Design: scale not given: in the data most compounds retested in dose-response had high values
smiles,measurement,setting,value
CNC(=O)CN1CCCC12CCN(C(=O)c1cccc(F)c1)CC2.O=C(O)C(F)(F)F,Percent Effect,"30.3 µM, […]",-1.054%
O=C(NCc1ccco1)[C@H]1C[C@@H]2CCN(c3nncs3)C[C@H]2O1.O=C(O)C(F)(F)F,Percent Effect,"30.3 µM, […]",-27.54%
COc1cc2nc(NCc3scnc3C)nc(N)c2cc1OC,Percent Effect,"30.3 µM, […]",86.68%
COc1ccccc1NCC(=O)NCc1scnc1C,Percent Effect,"30 µM, 30.03 µM",-18.47%
COc1cc2nc(NCc3cc(C)on3)nc(N)c2cc1OC,Percent Effect,"30.3 µM, […]",-6.228%
COCCN1CCc2cc(C(=O)O)c(NCC3CC3)nc2CC1.O=C(O)C(F)(F)F.O=C(O)C(F)(F)F,Percent Effect,"30.3 µM, […]",-92.37%
CCn1nccc1C(=O)Nc1nc(C)c(C(C)=O)s1,Percent Effect,"30.3 µM, […]",-2.793%
CCCn1nccc1C(=O)Nc1ncc(C)s1,Percent Effect,"30.3 µM, […]",83.34%
CCCn1nccc1C(=O)Nc1nc(C)c(C)s1,Percent Effect,"30.3 µM, […]",41.43%
COCC1CC2(CCN(Cc3ccco3)CC2)CN1C(C)C.O=C(O)C(F)(F)F.O=C(O)C(F)(F)F (stereo not drawn),Percent Effect,"30 µM, 30.03 µM",42.98%
COc1cc(N2CCCC(c3nccn3CCN(C)C)C2)nc(N)n1 (stereo not drawn),Percent Effect,"30 µM, 30.03 µM",42.15%
COCCn1ccnc1C1CCCN(c2cc(OC)nc(N)n2)C1 (stereo not drawn),Percent Effect,"30 µM, 30.03 µM",-68.81%
COc1cc(N2CCCC(c3nccn3Cc3cscn3)C2)nc(N)n1 (stereo not drawn),Percent Effect,"30 µM, 30.03 µM",59%
Cc1cccn2cc(CNCc3cccc4c3OCCCO4)nc12,Percent Effect,"30.3 µM, […]",17.5%
CCC[C@]12CN3C[C@](CCC)(CN(C1)C3c1[nH]c(=O)[nH]c(=O)c1C)C2=O (stereo partly drawn),Percent Effect,"30 µM, 30.03 µM",-52.93%
CCc1noc(C2CCCCN2C(=O)c2cc(C)n(C)n2)n1 (stereo not drawn),Percent Effect,"30.3 µM, […]",-3.284%
Cc1csc(C2CCCCN2C(=O)c2cc(C(C)C)[nH]n2)n1 (stereo not drawn),Percent Effect,10 µM,-49.47%
CC(C)c1n[nH]c(C(=O)NC(C)c2ccncc2)c1Br (stereo not drawn),Percent Effect,"30.3 µM, […]",20.51%
same,Percent Effect,"10 mM, 10 mM as filed; unlikely as a test dose",-71.89%
CC(C)c1n[nH]c(C(=O)Nc2ccnn2C(C)C)c1Br,Percent Effect,"30 µM, 30.03 µM",-7.131%
CC(C)c1n[nH]c(C(=O)Nc2cc[nH]n2)c1Br,Percent Effect,"30 µM, 30.03 µM",-42.25%
CC(C)c1n[nH]c(C(=O)Nc2ccncc2)c1Br,Percent Effect,"30 µM, 30.03 µM",-10.71%
COc1ncccc1NC(=O)c1[nH]nc(C(C)C)c1Br,Percent Effect,"30 µM, 30.03 µM",7.14%
COc1ccccc1NC(=O)c1[nH]nc(C(C)C)c1Br,Percent Effect,"30 µM, 30.03 µM",-9.686%
Cc1cccc(NC(=O)c2[nH]nc(C(C)C)c2Br)n1,Percent Effect,"30.3 µM, […]",56.85%
same,Percent Effect,"10 mM, 10 mM as filed; unlikely as a test dose",8.768%
CC(C)c1n[nH]c(C(=O)Nc2ccccn2)c1Br,Percent Effect,"30.3 µM, […]",50.04%
same,Percent Effect,"10 mM, 10 mM as filed; unlikely as a test dose",-45.45%
Cc1ccnc(NC(=O)c2[nH]nc(C(C)C)c2Br)c1,Percent Effect,"30.3 µM, […]",57.19%
same,Percent Effect,"10 mM, 10 mM as filed; unlikely as a test dose",-20%
CCOC[C@]12COC[C@H]1CN(Cc1ccc(F)c(F)c1)C2.O=C(O)C(F)(F)F,Percent Effect,"30.3 µM, […]",6.986%
CS(=O)(=O)N[C@H]1CN(C(=O)c2cscn2)[C@@H]2CCCO[C@H]12,Percent Effect,"30 µM, 30.03 µM",28.48%
CNC(=O)[C@H]1C[C@@H]2CN(C(=O)c3ccccn3)C[C@@H]2N1S(C)(=O)=O.O=C(O)C(F)(F)F,Percent Effect,"30.3 µM, […]",-16.02%
CN1CCCC(CCC(=O)NCCc2nnc(N)s2)C1 (stereo not drawn),Percent Effect,"30 µM, 30.03 µM",1.066%
Cc1ccc(C(=O)N2CCC3(CC2)CCN(CCN(C)C)C3=O)cn1.O=C(O)C(F)(F)F.O=C(O)C(F)(F)F,Percent Effect,"30.3 µM, […]",-7.554%
COCc1nc(C(=O)NS(=O)(=O)c2c(C)c(C)cc(C)c2C)cs1,Percent Effect,"30.3 µM, […]",-6.08%
O=C(N1CCOCC1)[C@@]12CCO[C@@H]1CCN(C1CCOCC1)C2.O=C(O)C(F)(F)F,Percent Effect,"30 µM, 30.03 µM",-13.03%
CN(C)C(=O)C1OC2(CCN(c3ncc(F)cn3)CC2)c2ccccc21.O=C(O)C(F)(F)F (stereo not drawn),Percent Effect,"30 µM, 30.03 µM",-1.93%
COc1ccc(-c2nnsc2C(=O)N2CCC(C(N)=O)CC2)cc1,Percent Effect,"30.3 µM, […]",7.87%
Cc1ccsc1CN1CC[C@H]2OCC[C@@]2(C(=O)N2CCCO2)C1.O=C(O)C(F)(F)F,Percent Effect,"30.3 µM, […]",-14.02%
N#Cc1cccc(CS(=O)(=O)NCC(O)Cc2ccccc2)c1 (stereo not drawn),Percent Effect,"30 µM, 30.03 µM",-15.65%
CCCC(N)CNS(=O)(=O)Cc1cccc(C#N)c1.Cl (stereo not drawn),Percent Effect,"30.3 µM, […]",63.71%
Cc1ccccc1C(O)CNS(=O)(=O)Cc1cccc(C#N)c1 (stereo not drawn),Percent Effect,"30.3 µM, […]",7.529%
CCO[C@H]1CO[C@@]2(CCCN(Cc3scnc3C)C2)C1.O=C(O)C(F)(F)F,Percent Effect,"30 µM, 30.03 µM",-66.13%
Cc1nc(C)n(CC2CCCN2Cc2ccccn2)n1 (stereo not drawn),Percent Effect,"30.3 µM, […]",5.601%
Cc1nc(C)n(CC2CCCN2Cc2ccn(-c3ccccc3)n2)n1 (stereo not drawn),Percent Effect,"30.3 µM, […]",99.84%
Fc1cccc(-n2ccc(CN3CCCC3Cn3cccn3)n2)c1 (stereo not drawn),Percent Effect,10 µM,-58.75%
c1ccc(-n2ccc(CN3CCCC3Cn3cccn3)n2)cc1 (stereo not drawn),Percent Effect,"30.3 µM, […]",99.68%
Cc1nc(C)n(CC2CCCN2Cc2cn(-c3ccccc3)nn2)n1 (stereo not drawn),Percent Effect,"30 µM, 30.03 µM",-3.712%
c1ccc(-n2ccc(CN3CCCC3Cn3cncn3)n2)cc1 (stereo not drawn),Percent Effect,10 µM,-54.26%
O=C(CCN1C[C@@H]2CC[C@H]1C2)N1CCN(c2cccc(Cl)c2)C(=O)C1,Percent Effect,"30.3 µM, […]",-18.65%
CN1CCN(C2COC3(CCN(c4ccc(C#N)cc4)CC3)C2)CC1.O=C(O)C(F)(F)F (stereo not drawn),Percent Effect,"30.3 µM, […]",-31.63%
NC(=O)NCC(=O)N1CCCC(OCc2cccnc2)C1 (stereo not drawn),Percent Effect,"30 µM, 30.03 µM",-86.17%
O=C(Cn1ccnc1)N1CCCC(OCc2cccnc2)C1 (stereo not drawn),Percent Effect,"30 µM, 30.03 µM",-76.95%
NC(=O)CN1CCC(C(=O)N2CCCC(OCc3cccnc3)C2)CC1 (stereo not drawn),Percent Effect,"30 µM, 30.03 µM",52.75%
CCC(NC(=O)CC1CCN(C(C)C)CC1)c1cn2cccnc2n1 (stereo not drawn),Percent Effect,"30 µM, 30.03 µM",-16.96%
CN1[C@@H](C(=O)NCC2CC2)C[C@@H]2CN(Cc3ccsc3)C[C@@H]21.O=C(O)C(F)(F)F.O=C(O)C(F)(F)F,Percent Effect,"30.3 µM, […]",-75.19%
O=C1c2cnc(N3CCOCC3)nc2CN1Cc1cccc(F)c1,Percent Effect,"30 µM, 30.03 µM",-25.27%
Cc1cc(OCCC(=O)Nc2cccc(F)c2)nnc1C,Percent Effect,"30 µM, 30.03 µM",46.79%
Cc1cc(OCC(=O)NCc2ccc(F)cc2)nnc1C,Percent Effect,"30 µM, 30.03 µM",16.49%
Cc1cc(OCCC(=O)NCc2ccc(F)cc2)nnc1C,Percent Effect,"30 µM, 30.03 µM",71.51%
Cc1noc(C)c1CN1CCC2(CC1)C(c1ccccc1)CC(=O)N2C.O=C(O)C(F)(F)F (stereo not drawn),Percent Effect,"30.3 µM, […]",-57.86%
COc1ccc(CC(=O)N2C[C@H]3CN(Cc4ccccn4)C[C@H]3C2)cc1.O=C(O)C(F)(F)F,Percent Effect,"30.3 µM, […]",-4.643%
